The values that follow come from PubChem BioAssay (Tox21).

A number with no mark means an inactive call. Records with an inconclusive call do not appear. The source made the active and inactive calls. Unless noted, calls follow the shape of the dose curve; as a rule, active = well fitted curve in the direction sought with a large enough effect in the repeat runs; inconclusive = weak or mixed curves; inactive = no such curve, though single readings can be large; an effect the other way counts as inactive or inconclusive.

The nature of experiment [1]: qHTS assay to test for compound auto fluorescence at 535 nm (green) in HEK293 cells (AID 720680).
A short description of experiment [2]: qHTS assay to test for compound auto fluorescence at 460 nm (blue) in HEK293 cell free culture (AID 720681). An outline of the steps:
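Blue fluorescence (Ex 405/Em 460 nm, triamterene-equivalent) was read immediately after pin transfer of compound or DMSO into medium (DMEM, 10% FBS) without cells.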
(In qHTS, concentration-response curves come from the screen itself.)

Experiment [3] is described as follows: qHTS assay to test for compound auto fluorescence at 535 nm (green) in HEK293 cell free culture (AID 720682). A digest of the protocol:
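Steps: dispense DMEM/10% FBS into empty wells; pin in compound or DMSO; measure fluorescence at 485/535 nm. Values are fluorescein equivalents.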

Experiment [4] is described as follows: qHTS assay to test for compound auto fluorescence at 590 nm (red) in HEK293 cell free culture (AID 720683). A digest of the protocol:
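Red-channel autofluorescence of compounds in culture medium (DMEM, 10% FBS), no cells, measured at 540/590 nm. Rose Bengal sodium is the reference fluorophore for equivalence.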

Experiment [5] can be described thus: qHTS assay to test for compound auto fluorescence at 590 nm (red) in HepG2 cell free culture (AID 720684). A digest of the protocol: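 Cell-free; medium MEM + 10% FBS; compound or DMSO added by pintool; read Ex 540/Em 590 nm; Rose Bengal sodium as red reference fluorophore.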
Experiment [6] can be described thus: qHTS assay to test for compound auto fluorescence at 460 nm (blue) in HepG2 cell free culture (AID 720685). A digest of the protocol:
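Cell-free plates of MEM plus 10% FBS received 23 nL compound or DMSO vehicle; blue-channel (405/460 nm) intensity scored against triamterene as reference fluorophore.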

Experiment [7] in a line: qHTS assay to test for compound auto fluorescence at 535 nm (green) in HepG2 cell free culture (AID 720686).
Experiment [8] is described as follows: qHTS assay to test for compound auto fluorescence at 460 nm (blue) in HepG2 cells (AID 720687). An outline of the steps:
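Blue-channel autofluorescence (Ex/Em 405/460 nm, triamterene-equivalent) was measured after 1 hr compound exposure at 37 C, 5% CO2. Cells were HepG2, plated overnight at 37 C in MEM plus 10% FBS.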

The target in experiment [9] is Glucocorticoid receptor (Homo sapiens) (UniProt P04150). Description: qHTS assay to identify small molecule agonists of the glucocorticoid receptor (GR) signaling pathway (AID 720691; active = well fitted activation curve with a large enough effect in the signal ratio in the repeat runs, not every such curve was filed as active; the % refers to the signal ratio). A digest of the protocol: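 Compounds in DMSO, alongside positive controls, were added to GR-bla HeLa reporter cells and incubated 18 h at 37 C; GRE-driven beta-lactamase was detected by fluorescence after 2 h with FRET substrate at room temperature.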

Experiment [10] is described as follows: qHTS assay to identify small molecule antagonists of the glucocorticoid receptor (GR) signaling pathway - cell viability counter screen (AID 720693). Also: nearly all actives have a fitted effect of over 55% in size. Also: potency is read from the fitted curve at half-maximal effect.
A short description of experiment [11]: qHTS assay for identifying genotoxic compounds that show differential cytotoxicity against isogenic chicken DT40 cell lines with known DNA damage response pathways - Rev3 mutant cell line (AID 743014). Also: nearly all actives have a fitted effect of over 55% in size. Also: potency is read from the fitted curve at half-maximal effect.
Experiment [12] is described as follows: qHTS assay to identify small molecule antagonists of the androgen receptor (AR) signaling pathway - cell viability counter screen (AID 743033; also: nearly all actives have a fitted effect of over 45% in size).
A short description of experiment [13]: qHTS assay to identify small molecule antagonists of the androgen receptor (AR) signaling pathway using the MDA cell line - cell viability counter screen (AID 743041; also: nearly all actives have a fitted effect of over 45% in size). An outline of the steps:
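Viability read by CellTiter-Fluor fluorescence in the same wells as the antagonist screen, added after 15.5 h of a 16 h, 37C exposure. Human breast carcinoma MDA-kb2 AR-luc cells, compounds co-dosed with agonist R1881.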

A short description of experiment [14]: qHTS assay for identifying genotoxic compounds that show differential cytotoxicity against isogenic chicken DT40 cell lines with known DNA damage response pathways - wild type cell line (AID 743012). Also: nearly all actives have a fitted effect of over 60% in size. Also: potency is read from the fitted curve at half-maximal effect. A digest of the protocol:
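Viability of DNA repair-proficient chicken DT40 cells was assessed by CellTiter-Glo luminescence following 40 h compound exposure at 37 C/5% CO2.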

Experiment [15] in a line: qHTS assay for identifying genotoxic compounds that show differential cytotoxicity against isogenic chicken DT40 cell lines with known DNA damage response pathways - Rad54/Ku70 mutant cell line (AID 743015). Also: nearly all actives have a fitted effect of over 60% in size. Also: potency is read from the fitted curve at half-maximal effect.
A short description of experiment [16]: qHTS assay to identify small molecule antagonists of the thyroid receptor (TR) signaling pathway - cell viability counter screen (AID 743064). Also: nearly all actives have a fitted effect of over 50% in size. Also: potency is read from the fitted curve at half-maximal effect. An outline of the steps: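 Plate GH3.TRE-Luc cells; incubate 4 h at 37 °C; add compound, then T3 to 1 nM final; incubate 23.5 h; add CellTiter-Fluor; incubate 30 min at 37 °C, 5% CO2; read fluorescence.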
For experiment [17], the target named is Glucocorticoid receptor (Homo sapiens) (UniProt P04150). Description: qHTS assay to identify small molecule antagonists of the glucocorticoid receptor (GR) signaling pathway (AID 720692; active = well fitted inhibition curve with a large enough effect in the signal ratio in the repeat runs, not every such curve was filed as active; the % refers to the signal ratio; also: potency is read from the fitted curve at half-maximal effect). An outline of the steps:
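In a 1536-well cell format, compounds were added 4 h after seeding GR-bla HeLa cells, together with dexamethasone at 5 nM final; reporter activity was measured by FRET-substrate fluorescence following 18 h at 37 C.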

Chain of Glucocorticoid receptor (Homo sapiens) (P04150 whole entry, looked up): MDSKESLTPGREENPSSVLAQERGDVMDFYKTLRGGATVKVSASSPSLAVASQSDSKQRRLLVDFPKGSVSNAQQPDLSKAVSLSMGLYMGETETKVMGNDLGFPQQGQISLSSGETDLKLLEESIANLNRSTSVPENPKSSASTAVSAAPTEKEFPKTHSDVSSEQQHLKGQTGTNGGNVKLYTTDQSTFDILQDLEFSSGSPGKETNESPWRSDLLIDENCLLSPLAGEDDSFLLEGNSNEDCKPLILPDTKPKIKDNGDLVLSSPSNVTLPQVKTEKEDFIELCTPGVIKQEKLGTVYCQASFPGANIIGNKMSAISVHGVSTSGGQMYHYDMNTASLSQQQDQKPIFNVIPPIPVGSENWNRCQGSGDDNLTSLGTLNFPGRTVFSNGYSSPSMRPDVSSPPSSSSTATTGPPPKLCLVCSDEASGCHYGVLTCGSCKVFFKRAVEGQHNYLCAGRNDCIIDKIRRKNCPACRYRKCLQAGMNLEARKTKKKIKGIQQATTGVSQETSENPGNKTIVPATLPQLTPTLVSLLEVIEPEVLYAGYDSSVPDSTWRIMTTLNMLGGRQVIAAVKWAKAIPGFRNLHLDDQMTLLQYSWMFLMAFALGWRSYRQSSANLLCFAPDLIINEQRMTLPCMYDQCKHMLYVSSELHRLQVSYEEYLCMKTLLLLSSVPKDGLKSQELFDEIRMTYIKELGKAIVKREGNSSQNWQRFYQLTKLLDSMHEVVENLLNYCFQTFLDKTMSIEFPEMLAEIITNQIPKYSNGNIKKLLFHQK

With `CC(Cc1ccccc1)(NC(=O)CN)c1ccccc1` (stereo unspecified), the call in [1], in experiment [3], in [4], in experiment [5], in [6] and in experiment [7] was inactive. In addition, the call in experiment [8] was inactive. Also, the Potency result in experiment [2], in experiment [9], in experiment [10], in experiment [11], in experiment [12] and in experiment [13] was “inactive” each time.
Take `O=C(O)c1ccc2cc(O)ccc2c1`: the compound was classed as inactive in [1], in experiment [3], in experiment [4], in experiment [5], in experiment [6] and in experiment [7]. In addition, the outcome in experiment [8] was inactive. The Potency entry in [2], in experiment [9], in [10], in experiment [14], in experiment [11] and in experiment [15] was “inactive” each time. The Potency entry in experiment [12], in experiment [13] and in experiment [16] was “inactive” in each case.
With `CCOC(=O)CC(O)(CC(=O)OCC)C(=O)OCC`, the outcome in experiment [1], in experiment [3], in experiment [4], in experiment [5], in [6] and in experiment [7] was inactive. Also, the compound was called inactive in experiment [8]. For the same compound, the Potency result in [2], in experiment [17], in [10], in experiment [14], in experiment [12] and in [13] was “inactive” in each case.
For `C/C(=C\C(C)CC(C)CC(C)C)C1CC(=O)OC1=O` (stereo unspecified), the call in experiment [1], in experiment [3], in experiment [4], in experiment [5], in [6] and in [7] was inactive. In [8], the call was inactive. In addition, the Potency entry in experiment [2], in experiment [10], in experiment [14], in [11], in [15] and in [13] was “inactive” each time. Also, the Potency entry in experiment [16] is “inactive”. In addition, the Potency in [17] is 24.6 µM (active).
Turning to `COC(=O)c1cc(Cl)ccc1[N+](=O)[O-]`, the outcome in experiment [1], in [3], in experiment [4], in experiment [5], in experiment [6] and in experiment [7] was inactive. In addition, the call in experiment [8] was inactive. The Potency entry in experiment [2], in experiment [9], in [17], in experiment [10], in experiment [14] and in experiment [15] was “inactive” in each case. Besides, the Potency entry in [12], in experiment [13] and in [16] was “inactive” throughout.
As to `COc1cc(C)c(Cc2cnc(N)nc2N)cc1OC`, the outcome in experiment [1], in [3], in experiment [4], in experiment [5], in [6] and in [7] was inactive. Moreover, in [8], the outcome was inactive. Moreover, the Potency result in [2], in experiment [9], in experiment [17], in experiment [10] and in [13] was “inactive” in each case. Moreover, the Potency in [14] and in [15] was 26.6 µM (active) each time.
As to `CNc1ccccc1`, the compound was classed as inactive in experiment [1], in experiment [3], in experiment [4], in [5], in [6] and in [7]. Besides, the outcome in experiment [8] was inactive. The Potency entry in [2], in experiment [9], in experiment [14], in experiment [11], in experiment [15] and in experiment [12] was “inactive” in each case. Further, the Potency result in [13] and in experiment [16] was “inactive” each time.
Take `C=Cc1ccc(C=C)cc1`: the compound was called inactive in [1], in experiment [3], in experiment [4], in [5], in experiment [6] and in experiment [7]. For the same compound, the compound was called inactive in experiment [8]. Moreover, the Potency result in [2], in experiment [17], in [10], in experiment [14], in experiment [11] and in experiment [15] was “inactive” throughout. For the same compound, the Potency result in experiment [12], in experiment [13] and in [16] was “inactive” throughout.
Take `CC/C=C\CCO`: the compound was called inactive in experiment [1], in experiment [3], in [4], in [5], in experiment [6] and in experiment [7]. In addition, the result in experiment [8] was inactive. For the same compound, the Potency result in experiment [2], in experiment [9], in experiment [17], in [10], in [11] and in [15] was “inactive” in each case. The Potency entry in experiment [12], in experiment [13] and in experiment [16] was “inactive” in each case.
`CCCCCCCCNC`: the compound was called inactive in [1], in [3], in [4], in [5], in [6] and in experiment [7]. Moreover, the outcome in experiment [8] was inactive. For the same compound, the Potency entry in experiment [2], in experiment [17], in experiment [14], in experiment [11], in experiment [15] and in experiment [12] was “inactive” in each case. The Potency entry in [13] and in experiment [16] was “inactive” throughout.
For the compound `CC(CN=Cc1ccccc1O)N=Cc1ccccc1O` (stereo unspecified), the compound was classed as inactive in [1], in experiment [3], in [4], in experiment [5], in experiment [6] and in [7]. Moreover, the call in experiment [8] was inactive. Besides, the Potency result in experiment [2], in experiment [10], in experiment [14], in experiment [15], in [13] and in experiment [16] was “inactive” in each case.
As for `CC(=O)Nc1ccccc1O`, the call in experiment [1], in experiment [3], in experiment [4], in experiment [5], in [6] and in [7] was inactive. In [8], the compound was called inactive. Moreover, the Potency result in experiment [2], in [10], in [14], in experiment [11], in [15] and in experiment [12] was “inactive” each time. The Potency entry in experiment [13] and in experiment [16] was “inactive” each time.
As for `CC1(COc2ccc(CC3SC(=O)NC3=O)cc2)CCCCC1` (stereo unspecified), the call in experiment [1], in experiment [3], in [4], in [5], in experiment [6] and in experiment [7] was inactive. Further, the outcome in experiment [8] was inactive. Also, the Potency entry in experiment [2] and in experiment [12] was “inactive” throughout. The Potency in experiment [10] is 23.9 µM (active); in experiment [14], 10.6 µM (active); in experiment [11], 23.7 µM (active); in experiment [15], 11.9 µM (active); in experiment [16], 23.7 µM (active).
